According to PubChem BioAssay (NCI):
This is part of a sample that, as a whole, favours compounds with a hit. Of some 79,000 tested, about 15% had one in any assay. Activity calls are given as the source filed them. Rule as the data show it: active = growth inhibition above about 70%; inactive = the rest.

What was measured:
[1] = NCI Yeast Anticancer Drug Screen. Data for the wt1 strain (AID 149);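 also: 0% = growth of vehicle-treated wt1 cultures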; details: S. cerevisiae wt1 strain (SPY 50644) growth inhibition, hits give high values
Procedure, shortened: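 The wt1 strain was treated with compounds, and growth was compared with vehicle-treated cultures to give inhibition.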

[2] = NCI Yeast Anticancer Drug Screen. Data for the mgt1 strain (AID 153); details: S. cerevisiae mgt1 mutant growth inhibition, hits give high values
Procedure, shortened: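 mgt1 strain exposed; growth vs vehicle control recorded as inhibition.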

[3] = NCI Yeast Anticancer Drug Screen. Data for the rad50 strain (AID 155);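 also: 0% = growth of vehicle-only cultures of the same strain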; details: S. cerevisiae rad50 strain growth inhibition, hits give high values
Procedure, shortened: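 Cells are treated with compound, grown, and their growth is then scored against vehicle-only cultures of the same repair-deficient yeast strain.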

[4] = NCI Yeast Anticancer Drug Screen. Data for the mec2-1 strain (AID 157); details: S. cerevisiae mec2-1 strain, hits give high values
Procedure, shortened: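 Vehicle-treated cultures served as reference for growth inhibition of compound-exposed mec2-1 yeast.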

[5] = NCI Yeast Anticancer Drug Screen. Data for the rad14 strain (AID 159);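 also: 0% = growth of vehicle-treated control cultures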; details: S. cerevisiae rad14 strain growth inhibition, hits give high values
Procedure, shortened: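 Readout: yeast growth inhibition, referenced to vehicle-only cultures. Strain bears a defined alteration in DNA damage repair.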

[6] = NCI Yeast Anticancer Drug Screen. Data for the sgs1 mgt1 strain (AID 161);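 also: 0% = growth of cultures given vehicle only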; details: S. cerevisiae sgs1 mgt1 strain, hits give high values
Procedure, shortened: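 Mutant yeast exposed to compound; growth scored against vehicle-only wells.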

[7] = NCI Yeast Anticancer Drug Screen. Data for the CLN2oe strain (AID 163);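 also: 0% = growth of vehicle-only control cultures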; details: S. cerevisiae CLN2oe strain, hits give high values
Procedure, shortened: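 Inhibition relative to vehicle-treated yeast is reported. Cells: strain with genetic alteration in cell-cycle control, grown with compound.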

[8] = NCI Yeast Anticancer Drug Screen. Data for the cln2 rad14 strain (AID 165);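 also: 0% = growth equal to vehicle treated cultures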; details: S. cerevisiae cln2 rad14 strain, hits give high values
Procedure, shortened: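 Each compound was tested on cln2 rad14 yeast. Inhibition of growth was calculated against vehicle-exposed controls.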

[9] = NCI Yeast Anticancer Drug Screen. Data for the bub3 strain (AID 167); details: S. cerevisiae bub3 mutant strain, hits give high values
Procedure, shortened: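 Part of a panel of yeast mutants defective in DNA damage repair or cell cycle regulation. Each strain is grown with compound, and inhibition is calculated relative to solvent-treated cultures.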

[10] = NCI Yeast Anticancer Drug Screen. Data for the wt2 strain (AID 169);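 also: 0% = growth of vehicle-treated yeast cultures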; details: S. cerevisiae wt2 strain growth inhibition, hits give high values
Procedure, shortened: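 Inhibition of yeast growth was determined after compound treatment, normalised to controls receiving only vehicle.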

[11] = NCI Yeast Anticancer Drug Screen. Data for the mlh1 strain (AID 171);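 also: 0% = growth of vehicle-treated control cultures of the same strain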; details: S. cerevisiae mlh1 strain growth inhibition, hits give high values
Procedure, shortened: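 Vehicle-normalised growth inhibition of a repair- or checkpoint-altered yeast strain following compound treatment.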

[12] = NCI Yeast Anticancer Drug Screen. Data for the sgs1 strain (AID 173);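 also: 0% = growth of vehicle-only control cultures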; details: S. cerevisiae sgs1 mutant, hits give high values
Procedure, shortened: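 Screen format: yeast with repair or checkpoint alterations, compound exposure, growth read relative to vehicle.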

[13] = NCI Yeast Anticancer Drug Screen. Data for the mlh1 rad18 strain (AID 175); details: S. cerevisiae mlh1 rad18 strain growth inhibition, hits give high values
Procedure, shortened: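 Vehicle-treated cultures served as the reference for growth inhibition in a yeast strain carrying DNA damage repair alterations exposed to each compound.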

[14] = NCI Yeast Anticancer Drug Screen. Data for the rad50EPP+ strain (AID 151);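 also: 0% = growth of vehicle-treated control cultures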; details: S. cerevisiae rad50 mutant strain, hits give high values
Procedure, shortened: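 In this screen, rad50EPP+ yeast were exposed to compounds. Growth inhibition was scored against vehicle-treated controls.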

[15] = NCI Yeast Anticancer Drug Screen. Data for the rad18 strain (AID 177); details: S. cerevisiae rad18 mutant growth inhibition, hits give high values
Procedure, shortened: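 Test articles were incubated with altered yeast defective in DNA damage repair. Results are given as inhibition of growth versus vehicle.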

[16] = at 5.0 µM (retest, dose inferred, filed as 0.5)
[17] = at 50.0 µM (retest, dose inferred, filed as 5.0)

Measured: growth inhibition

CCCC/C=C/C(CC)(C(=O)OCC)C(=O)OCC
inactive: [1]; at 1.2 µM -2% | [1]; at 3.7 µM -3% | [1]; at 11.0 µM -5% | [1]; at 33.0 µM -7% | [1]; at 100.0 µM -9% | [2]; at 1.2 µM -3% | [2]; at 3.7 µM -1% | [2]; at 11.0 µM -2% | [2]; at 33.0 µM -5% | [2]; at 100.0 µM -3% | [3]; at 1.2 µM -2% | [3]; at 3.7 µM -4% | [3]; [16] -9% | [3]; at 11.0 µM -3% | [3]; at 33.0 µM -3% | [3]; [17] -11% | [3]; at 50.0 µM 3.6% | [3]; at 100.0 µM -6% | [4]; at 1.2 µM 0% | [4]; at 3.7 µM -1% | [4]; [16] 5% | [4]; at 11.0 µM -2% | [4]; at 33.0 µM -1% | [4]; [17] 43% | [4]; at 50.0 µM -11.7% | [4]; at 100.0 µM -1% | [5]; at 1.2 µM -2% | [5]; at 3.7 µM -5% | [5]; at 11.0 µM -2% | [5]; at 33.0 µM -1% | [5]; at 100.0 µM 1% | [6]; [16] -3% | [6]; [17] 33% | [6]; at 50.0 µM 10.6% | [7]; at 1.2 µM -4% | [7]; at 3.7 µM 0% | [7]; at 11.0 µM -6% | [7]; at 33.0 µM -7% | [7]; at 100.0 µM -3% | [8]; [16] 6% | [8]; [17] 24% | [8]; at 50.0 µM 16.6% | [9]; at 1.2 µM 0% | [9]; at 3.7 µM -1% | [9]; [16] 11% | [9]; at 11.0 µM 1% | [9]; at 33.0 µM 6% | [9]; [17] 52% | [9]; at 50.0 µM 24.1% | [9]; at 100.0 µM 11% | [10]; at 1.2 µM -3% | [10]; at 3.7 µM -4% | [10]; at 11.0 µM -5% | [10]; at 33.0 µM -5% | [10]; at 100.0 µM -5% | [11]; at 1.2 µM -3% | [11]; at 3.7 µM -6% | [11]; at 11.0 µM -5% | [11]; at 33.0 µM -2% | [11]; at 100.0 µM 5% | [12]; at 1.2 µM -2% | [12]; at 3.7 µM 1% | [12]; at 11.0 µM 0% | [12]; at 33.0 µM 0% | [12]; at 100.0 µM 5% | [13]; [16] 7% | [13]; [17] 36% | [13]; at 50.0 µM -8.65%

COCCOC(=O)CCn1cc(F)c(=O)[nH]c1=O
inactive: [1]; at 1.2 µM 0% | [1]; at 3.7 µM 3% | [1]; at 11.0 µM 7% | [1]; at 33.0 µM 12% | [1]; at 100.0 µM 23% | [14]; at 1.2 µM -3% | [14]; at 3.7 µM 3% | [14]; at 11.0 µM 27% | [14]; at 33.0 µM 67% | [2]; at 1.2 µM -1% | [2]; at 3.7 µM 7% | [2]; at 11.0 µM 16% | [2]; at 33.0 µM 48% | [3]; at 1.2 µM -5% | [3]; at 3.7 µM -11% | [3]; [16] 24% | [3]; at 11.0 µM 0% | [3]; at 33.0 µM 34% | [3]; at 50.0 µM 64.1% | [3]; at 100.0 µM 61% | [4]; at 1.2 µM -1% | [4]; at 3.7 µM 3% | [4]; [16] 5% | [4]; at 11.0 µM 13% | [4]; at 33.0 µM 48% | [5]; at 1.2 µM -3% | [5]; at 3.7 µM 0% | [5]; at 11.0 µM 7% | [5]; at 33.0 µM 14% | [5]; at 100.0 µM 34% | [6]; [16] 27% | [7]; at 1.2 µM 0% | [7]; at 3.7 µM 4% | [7]; at 11.0 µM 6% | [7]; at 33.0 µM 15% | [7]; at 100.0 µM 19% | [8]; [16] 22% | [8]; [17] 40% | [8]; at 50.0 µM 36.8% | [9]; at 1.2 µM 0% | [9]; at 3.7 µM 3% | [9]; [16] -8% | [9]; at 11.0 µM 7% | [9]; at 33.0 µM 5% | [9]; [17] 11% | [9]; at 50.0 µM 17.8% | [9]; at 100.0 µM 17% | [10]; at 1.2 µM -1% | [10]; at 3.7 µM 2% | [10]; at 11.0 µM 14% | [10]; at 33.0 µM 48% | [11]; at 1.2 µM 3% | [11]; at 3.7 µM 9% | [11]; at 11.0 µM 18% | [11]; at 33.0 µM 53% | [12]; at 1.2 µM 1% | [12]; at 3.7 µM 12% | [12]; at 11.0 µM 36% | [13]; [16] 13% | [13]; [17] 51% | [13]; at 50.0 µM 62.9% | [15]; at 1.2 µM 1% | [15]; at 3.7 µM 6% | [15]; at 11.0 µM 15% | [15]; at 33.0 µM 32% | [15]; at 100.0 µM 56%
active: [14]; at 100.0 µM 85% | [2]; at 100.0 µM 80% | [3]; [17] 70% | [4]; [17] 78% | [4]; at 50.0 µM 83.5% | [4]; at 100.0 µM 83% | [6]; [17] 82% | [6]; at 50.0 µM 91.7% | [10]; at 100.0 µM 76% | [11]; at 100.0 µM 77% | [12]; at 33.0 µM 76% | [12]; at 100.0 µM 88%

c1ccc(-c2ccnc3c2ccc2c(-c4ccccc4)ccnc23)cc1
inactive: [1]; at 1.2 µM 5% | [1]; at 3.7 µM -4% | [1]; at 11.0 µM 9% | [14]; at 1.2 µM 2% | [14]; at 3.7 µM -4% | [14]; at 11.0 µM 22% | [2]; at 1.2 µM 10% | [2]; at 3.7 µM -9% | [2]; at 11.0 µM 63% | [3]; at 1.2 µM 7% | [3]; at 3.7 µM 13% | [3]; [16] 2% | [3]; at 11.0 µM 67% | [4]; at 1.2 µM 22% | [4]; at 3.7 µM 24% | [4]; [16] -31% | [4]; at 11.0 µM 53%
active: [1]; at 33.0 µM 97% | [1]; at 100.0 µM 97% | [14]; at 33.0 µM 97% | [14]; at 100.0 µM 97% | [2]; at 33.0 µM 98% | [2]; at 100.0 µM 97% | [3]; at 33.0 µM 98% | [3]; [17] 97% | [3]; at 50.0 µM 91.2% | [3]; at 100.0 µM 97% | [4]; at 33.0 µM 99% | [4]; [17] 98% | [4]; at 50.0 µM 92.8%
